94 molecules from PubChem BioAssay AID435003 (Sanford-Burnham Center for Chemical Genomics, 2010) can be followed below.

What is called inhibition is the drop in the measured response relative to a control, in per cent.

Among all 330,000 compounds or so, about 1,700 (0.52%) were called active. Rule as the data show it: active = inhibition above about 50%; inactive = the rest. For the sample, actives were picked, then their nearest neighbours and some compounds at random.

This assay is described as follows: lowers stimulated NF-kB reporter luminescence – cell-based, uHTS, TCR NF-kB activation inhibitor project, primary screen (AID 435003). Particulars: Jurkat, PMA/ionomycin-induced NF-kB luciferase reporter, at 4 µM, hits give high values.
Regarding `COc1ccc2cc1Oc1ccc(cc1)C[C@H]1c3cc(c(OC)cc3CCN1C)Oc1c(O)c(OC)cc3c1[C@H](C2)N(C)CC3`, the inhibition is 81.7% (active).
For `O=C(Nc1ccc(Br)cc1)c1cccc(NC(=O)C2C3CC4OC(=O)C2C4C3)c1` (centres undefined), the inhibition was -6.94% (inactive).
Turning to `C=CCn1c(SCc2c(C)noc2C)nc2sc3c(c2c1=O)CCC(C)C3` (centres undefined), the inhibition is 69.9% (active).
The same measure for `Cc1ccc(S(=O)(=O)N(C)C)cc1NC(=O)c1n[nH]c(=O)c2ccccc12`: -17.4% (inactive).
As for `COc1ccccc1C(=O)Nc1ccc(OCc2nnc3c4ccccc4c(C)nn23)cc1`, the figure is 15.2% (inactive).
Take `CCOc1cc(C(=O)N2CCc3cc(OC)c(OC)cc3C2)ccc1OC(F)F`: the inhibition is 78.8% (active).
As for `Cc1ccc(-n2c(=O)cc(N3CCN(Cc4ccccc4)CC3)[nH]c2=O)cc1`, the figure is 1.04% (inactive).
The same measure for `NC1=NC2(CCCCC2)N(c2ccc(F)cc2F)C(N)=N1`: 2.27% (inactive); for `Cc1cccc(OCC(=O)NC2CC(C)(C)NC(C)(C)C2)c1`: 23.8% (inactive); for `COc1ccc(C(=O)NC2CCCc3c2cnn3-c2cccc(C)c2C)c(OC)n1` (centres undefined): 29.1% (inactive).
The same measure for `O=C(c1c(F)cccc1Cl)N1CCN(S(=O)(=O)c2ccc3c(c2)OCCCO3)CC1`: -0.00048% (inactive); for `NS(=O)(=O)c1ccc(CCNS(=O)(=O)c2cccc3cccnc23)cc1`: -18.6% (inactive).
Consider `Cc1ccc(C(=O)N2CCN(C3CCCCC3)CC2)s1`, for which the inhibition is -4.14% (inactive).
On to `Cc1c(Nc2nc3ccccc3nc2NS(=O)(=O)c2cccs2)c(=O)n(-c2ccccc2)n1C`, for which the inhibition was -0.383% (inactive).
The same measure for `COC(c1ccccc1)c1nnc(CCC(=O)N2CCN(CCOc3ccccc3)CC2)o1` (centres undefined): 14.1% (inactive); for `COc1ccccc1NC(=O)C1=C(C)Nc2nc3ccccc3n2C1c1cccs1` (centres undefined): 58.1% (active).
Consider `Nc1nonc1-c1nc2ccccc2n1Cc1ccc(F)cc1`, for which the inhibition was 1.66% (inactive).
On to `O=C(CN1C(=O)c2ccccc2S1(=O)=O)N1CCc2ccccc21`, for which the inhibition was 72.7% (active).
In the case of `COc1ccc(-n2ncc3c2CC(C)(C)CC3NC(=O)CCc2c(C)noc2C)cc1` (centres undefined), the inhibition was 20% (inactive).
Consider `O=C(NCCC1CCCCN1S(=O)(=O)c1ccc(F)cc1)C(=O)NC1CC1` (centres undefined), for which the inhibition is 2.56% (inactive).
As for `CC(C)Oc1ccc(/C=N/NC(=O)c2nnn(-c3nonc3N)c2CN(C)C2CCCCC2)cc1`, the figure is -10.3% (inactive); as for `COc1ccccc1-n1nnnc1S(=O)(=O)Cc1ccc(Cl)cc1`, 55.8% (active); as for `COc1ccccc1CCNC(=O)C(=O)NCCC1CCCCN1S(=O)(=O)c1cccs1` (centres undefined), 11.1% (inactive).
Turning to `Cn1c2c(c(=O)n(C)c1=O)C(c1ccc(O)cc1)Nc1ccccc1O2` (centres undefined), the inhibition is 3.73% (inactive).
For `O=C(NCc1ccc2c(c1)OCO2)c1cc([N+](=O)[O-])ccc1N1CCOCC1`, the inhibition was 60.2% (active).
As for `COc1ccc(C(=O)CCC(=O)Nc2ccc(Cl)cc2)cc1`, the figure is 10.1% (inactive); as for `O=C(CS(=O)(=O)Cc1ccccc1)Nc1cccnc1`, 7.62% (inactive); as for `COc1cccc(/C=N/NC(=O)c2[nH]nc3c2CCc2ccccc2-3)c1O`, 60.8% (active).
As for `CC(C)Cc1cc(C(=O)Nc2cc(Br)ccc2O)no1`, the figure is -28.3% (inactive); as for `CCOc1ccccc1N1CCN(C(=O)COc2ccc3c(C)cc(=O)oc3c2)CC1`, 26.6% (inactive); as for `CCOC(=O)c1cccc(NC(=O)C2CCN(c3ncnc4c3nc3n4CCCCC3)CC2)c1`, 12.1% (inactive).
For the molecule `COc1ccc(Br)cc1S(=O)(=O)N1CCN=C1C`, the inhibition is -11.9% (inactive).
With `OCCCNc1nccc(-c2cc(Nc3cccc(Cl)c3)ncn2)n1`, the inhibition was 98.5% (active).
Consider `Cc1ccc2c(c1)N(CC(=O)NCCCN1CCCCC1)C(=O)c1cccnc1O2`, for which the inhibition was -8.41% (inactive).
As to `CCC(C)c1ccc(NC(=S)NCc2ccccn2)cc1` (centres undefined), the inhibition is -14.5% (inactive).
As to `Cc1ccc(-n2ncc3c2CCCC3NC(=O)c2cnccn2)cc1C` (centres undefined), the inhibition is -3.8% (inactive).
In the case of `O=C(O)/C=C/C(=O)NNc1ccc([N+](=O)[O-])cc1`, the inhibition is 9.38% (inactive).
Consider `Cc1cc(C)n(-c2ccc(C(=O)O)cc2[N+](=O)[O-])n1`, for which the inhibition was -2.8% (inactive).
As for `O=C1Oc2ccccc2C(=O)/C1=C/c1ccccc1O`, the figure is 8.95% (inactive).
The same measure for `Cc1ccc(S(=O)(=O)N2CCCCC2)cc1C(=O)N(C)CC(=O)Nc1cccc(F)c1`: 0.943% (inactive).
For the molecule `C=CCn1c(C)cc(C2=NNC(=NCC)SC2)c1C`, the inhibition is 67.2% (active).
As to `COc1ccc(/C(C)=N\NC(=O)c2ccc(-c3ccccc3)cc2)c(F)c1`, the inhibition was -14.4% (inactive).
The same measure for `CN(NC(=O)c1ccccc1F)c1nc(C(F)(F)F)nc2ccccc12`: 35.5% (inactive).
The same measure for `Cc1cc(-c2ccc(C)c(S(=O)(=O)NCCCN(Cc3ccccc3)C(C)C)c2)on1`: 9.13% (inactive); for `COc1cc2c(cc1OC)CN(C(=O)c1cc(=O)c3ccccc3o1)CC2`: 50.7% (active); for `CCCNC(=O)c1cnc(-c2ccccc2)nc1-c1ccccc1`: 17.2% (inactive).
As for `Nc1c(C(=O)Nc2ccc3c(c2)OCCO3)nnn1Cc1ccccc1`, the inhibition was -98.1% (inactive).
As for `CSc1nc(-c2ccccc2)nc(C(Cl)Cl)n1`, the figure is 11% (inactive); as for `Cc1ccc(O)c(NC(=O)COc2cc(C)ccc2C)c1`, 61.3% (active).
`COc1ccc(CCNC(=O)/C(C#N)=C2\N=C(NC(=O)c3cccs3)c3ccccc32)cc1`: the inhibition is -17.6% (inactive).
The same measure for `CCNC(=O)c1cccc(NC(=O)C2CC(=O)N(CCc3ccccc3)C2)c1` (centres undefined): 8.87% (inactive); for `Cc1c(C=O)c2ccccc2n1CCOc1ccccc1`: -14.6% (inactive); for `O=C(N/N=C/c1ccc(O)c(O)c1)C1c2ccccc2Oc2ccccc21`: 2.58% (inactive).
For `OCCNCc1cccc(OCc2ccccc2Cl)c1`, the inhibition is 4.83% (inactive).
The same measure for `COCc1c(C(=O)N/N=C(\C)c2ccncc2)nnn1-c1nonc1N`: -38.2% (inactive).
As for `Cc1ccc(S(=O)(=O)c2nc(-c3cccs3)oc2NCc2cccnc2)cc1`, the figure is -3.33% (inactive).
As for `COc1cc(C(=S)NC2CCCCC2)ccc1O`, the figure is -4.8% (inactive); as for `COc1ccc(S(=O)(=O)N(C)C[C@H]2Oc3ccc(NS(=O)(=O)c4cccs4)cc3CC(=O)N([C@H](C)CO)C[C@H]2C)cc1`, 16% (inactive); as for `CCCOC(=O)c1[nH]c2c(c1C)C(=O)CC(c1cccs1)C2` (centres undefined), 60.8% (active).
For `COC(=O)C1C(=O)c2c([nH]c(C(=O)OCCSC)c2C)CC1C` (centres undefined), the inhibition was -39.9% (inactive).
The same measure for `CN(c1ccccc1)S(=O)(=O)c1ccc(Cl)c(C(=O)OCC(=O)NCc2ccco2)c1`: -10.7% (inactive); for `Cc1cc(N/N=C\c2ccc(Br)cc2)nc(-n2nc(C)cc2C)n1`: 27.2% (inactive).
As to `Oc1ccc(Br)cc1/C=N/Nc1ccccn1`, the inhibition was 32.4% (inactive).
As for `N/C(=N\OC(=O)N1c2ccccc2Sc2ccccc21)c1ccc(Br)cc1`, the figure is 77% (active); as for `CCCN(CC1CC1)C(=O)COC(=O)c1ccc(C)cc1O`, -1.18% (inactive).
As for `COc1ccc(C2=Nn3c(nnc3-c3ccccc3OC)SC2)cc1OC1CCCC1`, the figure is 57.3% (active); as for `O=C(Nc1ccc(Br)cc1F)C1CC(=O)N(C2CCCCC2)C1` (centres undefined), -3.7% (inactive).
The same measure for `COC(=O)Cn1cnc2scc(-c3ccc(C)c(C)c3)c2c1=O`: 11.8% (inactive); for `CC1CN(C2CCN(C(=O)COc3ccccc3)CC2)CC(C)O1` (centres undefined): -5.33% (inactive).
With `O=C(NNC(=O)C1CCCC1)c1ccc(F)cc1`, the inhibition is -13.7% (inactive).
For `Cc1noc(C)c1C(=O)N(CC(=O)NC1CCCC1)Cc1ccccc1F`, the inhibition was -8.54% (inactive).
For the molecule `CCOc1ccc(N=C2NC(=O)S/C2=C\c2ccc(O)cc2)cc1`, the inhibition was 11.9% (inactive).
On to `O=C(COCc1cc(-c2ccc3c(c2)OCO3)on1)N1CCN(c2cccc(Cl)c2)CC1`, for which the inhibition was 3.84% (inactive).
As for `Cc1ccc(S(=O)(=O)N/N=C(\c2ccccc2)C2CC2)cc1`, the figure is -1.73% (inactive); as for `N#CC1(C#N)C(C(=O)C23CC4CC(CC(C4)C2)C3)C12CCOCC2` (centres undefined), 3.42% (inactive).
With `O=C(O)c1cc2c(cc1NC(=O)c1c(F)cccc1Cl)OCCCO2`, the inhibition was 17.5% (inactive).
As to `COC(=O)c1sccc1NC(=S)Nc1ccc(C)cc1`, the inhibition is -16.1% (inactive).
The same measure for `C/C(=N\NC(=O)c1ccccc1F)c1ccccn1`: 90.2% (active).
Turning to `COCCOC(=O)c1[nH]c2c(c1C)C(=O)CC(c1ccc(OC)cc1)C2` (centres undefined), the inhibition was -19.4% (inactive).
As for `CCN(CC)CCNC(=O)c1ccc(NC(=O)c2cc(-c3ccncc3)nc3ccccc23)cc1`, the figure is -38.2% (inactive); as for `CSc1ccc(S(=O)(=O)Nc2cccc(F)c2)cc1`, -8.25% (inactive).
The same measure for `Cc1ccc(NC(=O)NNC(=O)c2sccc2-n2cccc2)cc1`: 6.7% (inactive).
The same measure for `COc1ccc(C2=NN(c3nc4ccccc4s3)C(=O)C2)cc1`: -52% (inactive).
For the molecule `CCOc1ccc(/C=N/NC(N)=S)cc1`, the inhibition is -13% (inactive).
As to `COc1ccc(/C=N/NC(=O)c2ccncc2)cc1CN1CCCc2ccccc21`, the inhibition is 16.1% (inactive).
As for `N=c1c2c(-c3ccccc3)c(-c3ccccc3)n(Cc3ccccc3)c2ncn1CCCO`, the inhibition was 58.6% (active).
The same measure for `CSc1ccc(NC(=O)N2CC(C)OC(C)C2)cc1` (centres undefined): 21.7% (inactive).
The same measure for `O=C(O)c1cc([N+](=O)[O-])c(Nc2cccc3ccccc23)c([N+](=O)[O-])c1`: -10.8% (inactive).
As for `Oc1cccc(/C=N/Nc2ccc(Cl)nn2)c1O`, the figure is 54.9% (active).
With `O=C1CC[C@H](O)CCN1[C@H](CSc1ccc(Br)cc1)Cc1ccccc1`, the inhibition was -3.24% (inactive).
For `C[C@H](NC(=O)c1ccccc1Cl)C(=O)OCCOc1cccc(Cl)c1`, the inhibition is -1.51% (inactive).
The same measure for `CC(=O)Nc1ccc(Nc2c3ccccc3nc3ccccc23)cc1`: 61.6% (active).
As for `Cc1cccc(CNS(=O)(=O)c2ccc(-c3cnc(C4CC4)o3)cc2)c1`, the figure is 5.99% (inactive).
As for `Cc1ccsc1-c1nc(CSCC(=O)NCCN2CCCC2)c(C)o1`, the figure is -7.15% (inactive).
